Measured values reported in PubChem BioAssay (NCI).
“And” between values parts separate entries of the source, which are not always exact repeats. Equal values may be shown once. Compounds without any hit were thinned out: in the full panel of roughly 83,000, 20% have a hit.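 For each line, cells grew in 96-well plates with the test compound present at a single concentration for 48 hours.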 The source made the active and inactive calls. The calls were made as follows: active = growth percent below 10; inactive = the rest.

How the values were obtained:
Test in all cases: NCI-60 one-dose screen, 48 h (100 = growth as untreated, 0 = no growth, -100 = all killed)
Conditions in all cases: 10 µM unless noted
NCI-H23 lung = system: NCI-H23 lung
NCI-H226 lung = system: NCI-H226 lung
HOP-62 NSCLC = system: HOP-62 NSCLC
NCI-H460 lung = system: NCI-H460 lung
HOP-92 NSCLC = system: HOP-92 NSCLC
NCI-H522 lung = system: NCI-H522 lung
A549/ATCC NSCLC = system: A549/ATCC NSCLC
786-0 renal = system: 786-0 renal
COLO 205 colon = system: COLO 205 colon
DU-145 prostate = system: DU-145 prostate
K-562 leukemia = system: K-562 leukemia
MALME-3M melanoma = system: MALME-3M melanoma
MDA-MB-231 breast = system: MDA-MB-231 breast
RXF 393 renal = system: RXF 393 renal
SF-268 CNS = system: SF-268 CNS
SF-295 CNS = system: SF-295 CNS
SF-539 CNS = system: SF-539 CNS
UACC-257 melanoma = system: UACC-257 melanoma
M14 melanoma = system: M14 melanoma
NCI-H322M lung = system: NCI-H322M lung

Structure (SMILES)	growth (NCI-H23 lung)	growth (NCI-H226 lung)	growth (HOP-62 NSCLC)	growth (NCI-H460 lung)	growth (HOP-92 NSCLC)	growth (NCI-H522 lung)	growth (A549/ATCC NSCLC)	growth (786-0 renal)	growth (COLO 205 colon)	growth (DU-145 prostate)	growth (K-562 leukemia)	growth (MALME-3M melanoma)	growth (MDA-MB-231 breast)	growth (RXF 393 renal)	growth (SF-268 CNS)	growth (SF-295 CNS)	growth (SF-539 CNS)	growth (UACC-257 melanoma)	growth (M14 melanoma)	growth (NCI-H322M lung)
CC1(c2ccc3ccccc3c2)CCC(=O)O1 (centres undefined)	95% (inactive)	110% (inactive)	93.5% (inactive)	112% (inactive)	106% (inactive)	91.3% (inactive)	101% (inactive)	103% (inactive)	99.3% (inactive)	107% (inactive)	86.7% (inactive)	96.8% (inactive)	111% (inactive)	104% (inactive)	99.7% (inactive)	107% (inactive)	95.7% (inactive)	96.5% (inactive)	117% (inactive)	
O=[N+]([O-])c1ccc(-n2[nH]nnc2=S)cc1	98.5% (inactive)	107% (inactive)		110% (inactive)	102% (inactive)	91.3% (inactive)	102% (inactive)	106% (inactive)	100% (inactive)	112% (inactive)	102% (inactive)	89.2% (inactive)	93.6% (inactive)	166% (inactive)	98.3% (inactive)	95.2% (inactive)	104% (inactive)	113% (inactive)	109% (inactive)	92.8% (inactive)
CC1=C[C@H]2c3c(c(O)c(O)c4oc5cc(O)cc(O)c5c(=O)c34)[C@H](c3cc(O)c(O)c4oc5cc(O)cc(O)c5c(=O)c34)[C@H]2C(C)(C)C1	-5.6% (active) and -52.4% (active)	2.7% (active) and -31.2% (active)	-16.2% (active)	-41.5% (active) and -57.7% (active)	-8.6% (active) and -43.8% (active)	-50.7% (active) and -52.7% (active)	-10% (active) and -37.5% (active)	-18.9% (active) and -42.3% (active)	-44.6% (active)	22.6% (inactive) and -4.25% (active)	2.32% (active)	10.8% (inactive) and -30.5% (active)	-7.38% (active) and -58.3% (active)	-4.11% (active)	10.3% (inactive) and -12.3% (active)	-47.5% (active) and -27.1% (active)	-33.5% (active) and -26.5% (active)	21% (inactive) and 0.565% (active)	-9.96% (active) and -19.6% (active)	
CC1CCCC(=O)O1 (centres undefined)	104% (inactive) and 97.1% (inactive)	93.3% (inactive) and 101% (inactive)	94.3% (inactive) and 96.5% (inactive)	104% (inactive) and 112% (inactive)	91.8% (inactive)	86.3% (inactive) and 104% (inactive)	108% (inactive) and 97.9% (inactive)	92.6% (inactive) and 93.3% (inactive)	107% (inactive) and 122% (inactive)	106% (inactive) and 107% (inactive)	104% (inactive) and 108% (inactive)	104% (inactive)	103% (inactive) and 111% (inactive)	101% (inactive) and 112% (inactive)	102% (inactive) and 111% (inactive)	99.5% (inactive) and 102% (inactive)	100% (inactive) and 94.7% (inactive)	104% (inactive) and 98.9% (inactive)	101% (inactive) and 105% (inactive)	
NC(=S)NN=C1CCC(C2CCCCC2)CC1 (centres undefined)	103% (inactive) and 94.1% (inactive)	89.1% (inactive) and 73% (inactive)		106% (inactive) and 108% (inactive)	95.7% (inactive) and 92.3% (inactive)	52.2% (inactive) and 47.2% (inactive)	94% (inactive) and 99.5% (inactive)	96.7% (inactive) and 91.9% (inactive)	102% (inactive) and 95% (inactive)	96.7% (inactive) and 103% (inactive)	89.9% (inactive) and 89.5% (inactive)	90.6% (inactive)	94.6% (inactive) and 93.6% (inactive)	92.3% (inactive) and 92.9% (inactive)	89.9% (inactive) and 102% (inactive)	93% (inactive) and 87.7% (inactive)	97.1% (inactive) and 82.8% (inactive)	66.4% (inactive) and 66.9% (inactive)	92.2% (inactive) and 85% (inactive)	95.9% (inactive) and 88.2% (inactive)
Cc1c(Cl)cccc1NCN1C(=O)c2ccccc2C1=O	102% (inactive)	98.7% (inactive)		108% (inactive)		81.1% (inactive)	99.1% (inactive)	103% (inactive)	105% (inactive)	115% (inactive)	109% (inactive)	104% (inactive)	121% (inactive)	107% (inactive)	107% (inactive)	102% (inactive)	102% (inactive)	100% (inactive)	110% (inactive)	99.8% (inactive)
Cc1ccc(S(=O)(=O)Nc2ccc3cc([N+](=O)[O-])ccc3c2[N+](=O)[O-])cc1	65.7% (inactive) and 92.6% (inactive)	67.6% (inactive) and 95.5% (inactive)	92.7% (inactive) and 95% (inactive)	76.4% (inactive) and 91.3% (inactive)	27.9% (inactive) and -8.68% (active)	54.6% (inactive) and 85.3% (inactive)	77.7% (inactive) and 91.2% (inactive)	72.2% (inactive) and 85.9% (inactive)	106% (inactive) and 96.6% (inactive)	90.9% (inactive) and 106% (inactive)	81.8% (inactive) and 29% (inactive)	62.6% (inactive) and 90.9% (inactive)	98.8% (inactive) and 95.1% (inactive)	93.2% (inactive) and 102% (inactive)	81.8% (inactive) and 94.8% (inactive)	38.9% (inactive) and 53.1% (inactive)	89.8% (inactive) and 111% (inactive)	82.3% (inactive) and 97% (inactive)	95.5% (inactive) and 95% (inactive)	
CN1CCN(c2ccc3nc(-c4c(N)c5c(F)cccc5[nH]c4=O)[nH]c3c2)CC1	27.9% (inactive) and 34.1% (inactive)	54.8% (inactive) and 71.3% (inactive)	23.4% (inactive) and 24.6% (inactive)	6.56% (active) and 7.99% (active)	43.9% (inactive) and 44.5% (inactive)	18.5% (inactive) and 53.8% (inactive)	12.9% (inactive) and 22.3% (inactive)	38.1% (inactive) and 24.8% (inactive)	5.09% (active) and 26.8% (inactive)	33.5% (inactive) and 29.3% (inactive)	-26.6% (active) and -24.4% (active)	7.87% (active) and -13.5% (active)	42.4% (inactive) and 52.5% (inactive)	-1.36% (active) and 26.3% (inactive)	44.7% (inactive) and 48.9% (inactive)	56.6% (inactive) and 71.6% (inactive)	6.28% (active) and 11.5% (inactive)	-59.4% (active) and -18.1% (active)	-25.3% (active) and 2.34% (active)	
CN(C)c1ccc2nc3ccc(=[N+](C)C)cc-3sc2c1	12.5% (inactive) and 8.52% (active) and 28% (inactive)	52.2% (inactive) and 66.6% (inactive) and 68.8% (inactive)		17.1% (inactive) and 13.5% (inactive) and 32.9% (inactive)	63.3% (inactive) and 43.9% (inactive) and 76.6% (inactive)	6.69% (active) and 34.6% (inactive) and 37.6% (inactive)		40.9% (inactive) and 45.6% (inactive) and 54.6% (inactive)	11.2% (inactive) and -3.25% (active) and -16.6% (active)	33.3% (inactive) and 39.8% (inactive) and 87.1% (inactive)	27.4% (inactive) and 41.7% (inactive) and 43.5% (inactive)	-30.4% (active) and -12.7% (active) and 48.8% (inactive)	8.14% (active) and 10% (active) and 33.4% (inactive)	79.9% (inactive) and 65.7% (inactive) and 82.6% (inactive)	27.7% (inactive) and 22.8% (inactive) and 26.2% (inactive)	17.2% (inactive) and 17.6% (inactive) and 43% (inactive)	28.4% (inactive) and 3.79% (active) and 15.5% (inactive)	-12.8% (active) and -22.4% (active) and 17.8% (inactive)	2.78% (active) and 3.94% (active) and 15.5% (inactive)	24.8% (inactive) and 11.7% (inactive) and 30.7% (inactive)
